The whole screen tested about 48,000 compounds, of which about 13,000 (27%) showed an effect of 50% or more. This is one part of the list.
What follows are molecules tested on Wolbachia pipientis (assay: Anti-Wolbachia Cell-Based Screen). Details: 5 µM.
Type: functional
Set-up: scale not given: in the data most compounds retested in dose-response had high values

Structure (SMILES) | Percent Effect [%]
Cc1n[nH]c(C)c1CCC(=O)N(C)Cc1cn[nH]c1-c1ccc(F)cc1 | 62.4
CCOCCn1c(=O)[nH]c2cc(C(=O)N(C)Cc3nc(C)cs3)ccc21 | -23.7
CC(=O)N1CCCC1c1nnc2n1CCCCC2 (stereo unspecified) | 5.226
Cc1cccc(CNC2(CCO)CCOCC2)c1C | -7.231
Cc1noc(C)c1CN1CCCC1C(=O)OCc1ccccc1 (stereo unspecified) | 4.096
CC(c1ccc(Cl)cc1)N1CCN(CCS(C)(=O)=O)CC1 (stereo unspecified) | 6.907
CCOc1ccc(C(=O)N2CCCC(c3nccn3C)C2)cc1OCC (stereo unspecified) | 100.4
Cn1ccc(CN2CCC(NC(=O)Cc3ccccc3)CC2)cc1=O | -4.576
Cc1nc(O)cc(CN2C[C@H](NC(=O)C3CCC3)[C@@H](C3CC3)C2)n1 | -31.53
COc1cccc(COCC(=O)N2CCCC(n3ccnc3)C2)c1 (stereo unspecified) | -0.4033
CS(=O)(=O)NCc1ncn2c1CN(C(=O)C1CCCO1)CCC2 (stereo unspecified) | 106.6
Nc1cc(CCC2CN(Cc3ccc4c(c3)OCCO4)CCO2)ccn1 (stereo unspecified) | 90.24
CC(C)NC(=O)c1cc(-c2ccc(S(C)(=O)=O)cc2)c2cnn(C)c2n1 | 110.4
COc1ccc(CCN2CCCC(n3cncn3)C2)cc1 (stereo unspecified) | -2.484
O=C(NC1(c2cccc(F)c2)CCOCC1)c1cc[nH]n1 | -5.45
FC(F)(F)CCc1ccnc(NCc2csc(N3CCOCC3)n2)n1 | 9.156
CC(=O)Nc1cccc(Cn2nc(C)nc2C)c1 | 5.981
Cc1cc(C(=O)N2C[C@@H]3COC[C@]3(CN(C)C)C2)sc1C.O=C(O)C(F)(F)F | -22.46
O=C(Nc1nnc(N2CCCCC2)[nH]1)c1cccs1 | 3.867
Cc1cc(C)c(C(=O)NC2CCCc3nc(N(C)C)ncc32)cc1C (stereo unspecified) | -4.078
O=C(CN1CC(n2cccn2)C1)NCCc1c[nH]c2ccccc12 | -3.25
O=C(c1ncccn1)N1C[C@@H]2COC[C@]2(COCc2cccnc2)C1 | 11.05
Cc1ccnn1CCC(=O)N1CCN(C2CCc3ccccc3C2)CC1 (stereo unspecified) | -3.022
O=C1CC(c2cccs2)c2snc(C(=O)O)c2N1 (stereo unspecified) | 12.4
CCCNc1ncc(CN2CCN(C)C(=O)C2C)cn1 (stereo unspecified) | -4.636
Cc1cc(C(=O)N2C[C@@H]3COC[C@]3(c3nnc(C)o3)C2)on1 | 27.9

Structure (SMILES) | Percent Effect [%]
CSc1ncccc1C(=O)N1CCC(c2nc3c(C)cccc3[nH]2)CC1 | -2.536
Cn1cc(CN2CC[C@H]3C[C@H](c4nc(C5CC5)cs4)O[C@@H]3C2)cn1 | 15.37
COCCN(C)C(=O)c1nc2c(s1)CCCN2c1ccc(C)nn1 | 96.15
CC(C)OC(=O)N1CCCC(c2nccn2Cc2ccncc2)C1 (stereo unspecified) | -3.54
Cn1cc(C2CCCN2CC(=O)N(CCC#N)Cc2ccco2)cn1 (stereo unspecified) | 0.296
Cc1noc(-c2ccc(N[C@H]3CCCCNC3=O)nc2)n1 | -0.1994
Cc1nc(CN(C)C2CCN(CCC(=O)N3CCOCC3)C2)no1 (stereo unspecified) | 118.2
COCCN1C(=O)CCC12CCCN(Cc1ccccc1F)C2.O=C(O)C(F)(F)F.O=C(O)C(F)(F)F (stereo unspecified) | -19.88
N#Cc1cccc(C(=O)N2CCc3c(COCC4CC4)cncc3C2)c1.O=C(O)C(F)(F)F | -0.2698
CC(C#N)CN(C)C(=O)CCNC(=O)OC(C)(C)C (stereo unspecified) | 95.62
Cc1cc(C)n(C2CN(CCC(N)=O)C2)n1 | 109.9
CN(C)C(=O)CN1C[C@@H]2CC[C@H](C1)N(Cc1cccc(Cl)c1Cl)C2 | -2.337
COCCN1CCC(c2nc3c([nH]2)CC(C)(C)CNC3=O)C1 (stereo unspecified) | -9.937
O=C(N[C@@H]1CN(Cc2ccoc2)C[C@@H]2CCCO[C@@H]21)C1CCC1 | 85.36
c1coc(CN2CCC3(CC2)CC(N2CCCC2)CO3)c1 (stereo unspecified) | -47.38
Cc1noc(C(C)C)c1C(=O)NS(=O)(=O)c1cccnc1 | -12.13
COCCn1cc2c(n1)C(CNCc1cccc(OC)c1)OCC2.O=C(O)C(F)(F)F (stereo unspecified) | 125
CN(C)CC1CSCCCN1C(=O)c1cccc(C(F)(F)F)c1 (stereo unspecified) | 90.72
Nc1nc2nc(C3CCCN(C(=O)c4cscn4)C3)ccc2s1 (stereo unspecified) | -1.798
CN(C)CCNC(=O)c1cc2c(s1)CCN2S(C)(=O)=O | 114.7
Cc1cc(C)n(CC2CCCCN2C(=O)c2cnn(C)c2)n1 (stereo unspecified) | -4.108
CC1CCCCN1S(=O)(=O)NCCN/C(O)=C1/N=CC=CC1=O (stereo unspecified) | -4.587
CC1CCCN(c2ccccc2OCC(=O)N2CCOCC2)C1 (stereo unspecified) | -4.736
COCCN1CCO[C@@H]2CN(C(=O)NCc3ccccc3)CC[C@@H]2C1.O=C(O)C(F)(F)F | -7.267
Fc1cnc(N2CCO[C@H]3[C@H](OCCN4CCCC4)CC[C@@H]32)nc1.O=C(O)C(F)(F)F | 101.9

Source: ChEMBL document CHEMBL3988442, “University of Dundee, Small-Polar-MMV Screening Library” (2021)
